Compound activity deposited in PubChem by National Center for Advancing Translational Sciences (NCATS).
LmPK inhibitor = LmPK (Leishmania mexicana) enzyme inhibition. Q27686. purified LmPK, Kinase-Glo ATP luminescence, 1 h. Potency, µM (doses to about 57.5 µM), inactives show at the highest dose activity change, negative = inhibition, usual class: inhibitors. 290,000 tested, 0.37% active; also: potency is read from the fitted curve at half-maximal effect; % is scaled to controls: 0 for no effect and ±100 for the full control effect
Target sequence (Q27686 whole entry, looked up): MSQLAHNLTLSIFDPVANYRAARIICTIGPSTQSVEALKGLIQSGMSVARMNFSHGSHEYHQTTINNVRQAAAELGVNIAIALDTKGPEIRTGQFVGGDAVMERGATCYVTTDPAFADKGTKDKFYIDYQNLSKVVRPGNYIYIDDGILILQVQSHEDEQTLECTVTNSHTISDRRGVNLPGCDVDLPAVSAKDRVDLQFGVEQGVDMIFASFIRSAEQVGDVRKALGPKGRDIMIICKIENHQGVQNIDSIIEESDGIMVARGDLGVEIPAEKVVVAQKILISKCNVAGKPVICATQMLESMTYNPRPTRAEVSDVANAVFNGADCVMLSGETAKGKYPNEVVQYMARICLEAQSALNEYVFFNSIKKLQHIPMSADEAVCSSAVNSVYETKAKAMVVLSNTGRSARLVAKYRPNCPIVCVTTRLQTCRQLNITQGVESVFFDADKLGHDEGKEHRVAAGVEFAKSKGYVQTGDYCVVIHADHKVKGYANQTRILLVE
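Pyruvate kinase activity monitored as ATP production (luciferase luminescence). Conditions: 0.1 nM enzyme, 0.5 mM PEP, 0.1 mM ADP, 1 h, RT; normalized against uninhibited and no-enzyme wells.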
Cycloheximide cs = affects cycloheximide protein synthesis inhibition readout, counter-screen | cell reporter, cycloheximide protein synthesis inhibition counterscreen | max response, % | 300,000 tested, 12% active | AID 2314; in the data active = max response mostly above about 13%, no sharp cut-off; inactive = mostly below about 14%; also: read at 38.3 µM for the half of the compounds with a filed dose; 0% is about no effect
Pf growth 96h = P. falciparum growth inhibition at 96 hours | P. falciparum luciferase reporter growth, 96 h | Potency, µM (series often up to 28.7 µM), inactives show top-dose activity change, negative = inhibition, actives largely listed as inhibitors | 320,000 tested, 6.9% active; also: potency is read from the fitted curve at half-maximal effect; % is scaled to controls: 0 for no effect and ±100 for the full control effect
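96 h incubation, 37 C, 5% CO2, of luciferase-reporter P. falciparum-infected RBCs (2% hematocrit, 0.05% parasitemia final) with test compounds; endpoint luminescence.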
Shiga toxin inh = blocks Shiga toxin action in Vero cells; Vero cells, Shiga toxin protein synthesis inhibition reporter; inhibition, % at 38.7 µM; 290,000 tested, 9.2% active; AID 2315; in the data active = inhibition mostly above about 28%, no sharp cut-off; inactive = mostly below about 43%; also: 0% is about no effect
Pf growth 48h = P. falciparum growth inhibition at 48 hours (one generation); P. falciparum luciferase growth in erythrocytes, 48 h; 310,000 tested, 5.9% active; Potency, µM (top dose mostly 28.7 µM), for the others: at the highest dose activity change, negative = inhibition, hits mostly inhibitors; also: potency is read from the fitted curve at half-maximal effect; % is scaled to controls: 0 for no effect and ±100 for the full control effect
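Erythrocytes infected with P. falciparum carrying an integrated firefly luciferase reporter (2% hematocrit, 0.1% parasitemia final) were exposed to compounds in RPMI 1640 with 0.5% Albumax at 37 C, 5% CO2. Growth inhibition was scored as reduced luminescence.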
* = called active by the depositor; ? = inconclusive; nt = no result shown; [ ] = dose if it differs, or a comment. Most compounds without a hit are left out; they make up all but 22% or so of the library. Unless noted, calls follow the shape of the dose curve; as a rule, active = well fitted inhibition curve with a large enough effect; inconclusive = small, poorly fitted or top-dose-only effect, or another doubt; inactive = no such curve, though single readings can be large or run the other way.

SMILES	LmPK inhibitor	Cycloheximide cs	Pf growth 96h	Shiga toxin inh	Pf growth 48h
Cc1ccc(F)c(Oc2cc(NN3CCCCC3)c([N+](=O)[O-])cc2[N+](=O)[O-])c1	-3%	-3	12µM*	-3	?
CCOC(=O)/C(=N/Nc1ccccc1)N1CCCc2ccccc21	-8%	1	?	16	15µM*
CCOC(=O)c1cnc(-c2ccccc2O)nc1Cl	-14%	36*	0%	70*	33%
Oc1cccc(/C=N\Nc2nncc(-c3ccccc3)n2)c1	-2%	64*	-19%	50*	25%
CC(=O)Nc1ccc(-c2ccc(NC(C)=O)c(O)c2)cc1O	-10%	18*	99%	33*	109%
CCn1c(SCC(=O)Nc2ccc(C)cc2)nnc1-c1ccc(O)cc1	-2%	-2	2.6µM*	-11	?
COc1ccc(N2CC(C(=O)N(C)CC(=O)Nc3ccc(Cl)c(C(F)(F)F)c3)CC2=O)c(OC)c1 (stereo not drawn)	nt	nt	13µM*	nt	?
COC(=O)c1cc(-c2c(-c3cc(OC)c(OC)c(OC)c3)noc2C)cc([N+](=O)[O-])c1	-2%	1	-20%	17	57%
CCC(C)c1ccc(S(=O)(=O)N2CCN(c3ccccn3)CC2)cc1 (stereo not drawn)	11%	-3	276%	3	6%
O=C(Cn1c(=O)cnc2ccccc21)NC1CCC(O)CC1 (stereo not drawn)	nt	nt	10%	nt	5%
COc1cccc(NS(=O)(=O)c2ccc3[nH]cc(C(=O)NCCN4CCOCC4)c(=O)c3c2)c1	5%	-6	7%	11	13µM*
N/C(=N\OC(=O)CSc1ccccc1)c1cccc([N+](=O)[O-])c1	0%	33*	33%	15	33%
Cc1nc(C)c(C(=O)N2CCCC(C(=O)c3cc(F)ccc3F)C2)s1 (stereo not drawn)	0%	-1	5.9µM*	-6	25%
Cc1ccc(O)c(CNc2nc3ccccc3n2C(C)C)c1	1%	-3	15%	12	8.3µM*
CC1CCCCN1c1nnc(NC(=O)Cn2c(=O)oc3ccccc32)s1 (stereo not drawn)	8%	-7	20%	14	nt
COc1cccc(CSc2nc3ccncc3[nH]2)c1	25µM*	41*	-6%	50*	58%
CC(NS(=O)(=O)c1ccc(Cl)c(Cl)c1)C(=O)OCC(=O)Nc1ccc2c(c1)OCO2 (stereo not drawn)	0%	-2	?	20	9%
COc1ccc(NC(=O)CCCn2cc([N+](=O)[O-])cn2)cc1	9%	7	45%	-11	-3%
O=C(CSc1nn(-c2ccc(F)cc2)c(=S)s1)N1CCN(C(=O)c2ccco2)CC1	0%	-6	nt	14	-14%
O=C(CSc1nncc2ccccc12)Nc1cccc(C(=O)O)c1	3%	40*	103%	99*	75%
CC(OC(=O)c1ccc(-n2cnnn2)cc1)C(=O)Nc1ccc(F)c(F)c1F (stereo not drawn)	nt	nt	-10%	nt	-12%
CCOC(=O)C1CCCN(C(=O)Cn2c(=O)c3cccn3c3cccnc32)C1 (stereo not drawn)	-16%	-11	10µM*	-1	-12%
C=CCn1c(=S)[nH]c2ccccc2c1=O	-6%	-1	?	-4	-9%
O=C(Nc1ccc2nc3n(c(=O)c2c1)CCCCC3)c1c(F)ccc([N+](=O)[O-])c1F	3%	92*	?	89*	?
O=C1NC(=O)C(=Cc2ccc(OCCOc3ccc([N+](=O)[O-])cc3)cc2)C(=O)N1	-5%	9	24%	11	-6%
SMILES	LmPK inhibitor	Cycloheximide cs	Pf growth 96h	Shiga toxin inh	Pf growth 48h
COc1ccc(C(=O)NCCc2c[nH]c3ccccc23)cc1S(=O)(=O)N1CCCCC1C (stereo not drawn)	nt	nt	13µM*	nt	8.3µM*
O=C(CN1CCN(c2ccccn2)CC1)N1c2ccccc2Sc2ccc(C(F)(F)F)cc21	7%	3	nt	17	4.7µM*
Cn1ncc(Br)c1NC(=O)c1cc(Cl)cc(Cl)c1	5%	-5	-7%	0	?
Cc1cc(C(=O)NC2CCC(C)CC2)c(C)o1 (stereo not drawn)	-3%	52*	198%	80*	86%
CNCc1ccccc1Sc1cccc2ccccc12	-8%	-5	?	-12	?
COc1cc(/C=C/c2cc[n+](C)cc2)ccc1OCC(=O)Nc1ccccc1	-4%	22	-10%	36	3.7µM*
CCCC(=O)Nc1ccc(NC(=O)c2ccccc2Cl)nc1	-2%	40*	?	57	65%
CC1CCCN(CCCNC(=O)c2ccc3c(c2)N(Cc2ccc(F)cc2)C(=O)c2ccccc2S3=O)C1 (stereo not drawn)	8%	-10	12µM*	-7	13µM*
CC(=O)Nc1ccc(-n2cc(-c3ccccc3)[nH]c2=S)cc1	?	5	6%	6	-12%
CC1=N/C(=C/c2cccnc2)C(=O)O1	-3%	34*	3%	26	12%
COc1cccc(OC)c1C(=O)Nc1ccccc1C(=O)N1CCCC1	0%	1	-1%	-16	24%
CC(C)CC(=O)NC(=S)Nc1cc(C(F)(F)F)ccc1N1CCOCC1	4%	-2	0%	12	?
CN(c1ccccc1)c1ccc(/C=N/NC(=O)CC#N)cc1	2%	28*	-18%	58*	-20%
COc1ccc2oc(=O)c(C(=O)n3ccc(C)n3)cc2c1	-5%	2	nt	-14	4%
CCC(C)N(C(=O)c1csnn1)C(C(=O)NC1CCCC1)c1c(F)cccc1Cl (stereo not drawn)	-1%	-3	30%	-5	1%
Cc1ccc2c(c1)N(C(=O)CSc1nncn1C)C(C)(C)c1ssc(=S)c1-2	-2%	-1	nt	-4	?
Cc1ccc(CN2CCN(Cc3cnc(N4CCOCC4)s3)CC2CCO)cc1 (stereo not drawn)	-2%	-1	?	-24	11%
Cc1cccc(NC(=O)CSc2nnc3ccc(-c4ccccn4)nn23)c1	nt	nt	?	nt	-30%
Cc1ccc(C)c(NC(=O)Cn2nc(-c3ccccc3)nc2-c2ccccc2)c1	1%	-4	?	-5	2%
Cc1ccc(S(=O)(=O)N2CCOCC2)cc1C(=O)Nc1cccc(S(=O)(=O)N2CCCC2)c1	-2%	-3	?	2	?
Cc1ccc(S(=O)(=O)N2CCCC(C(=O)NCc3ccco3)C2)cc1Cl (stereo not drawn)	2%	-3	13µM*	16	?
COCCNC(=O)[C@H]1N2C(=O)c3ccccc3C2SC1(C)C (stereo partly drawn)	-6%	-3	-1%	-6	nt
COc1cc(Cl)ccc1NC(=O)COc1ccccc1C(=O)N1CCN(c2ccc(O)cc2)CC1	-4%	-4	?	29	5.9µM*
